Laboratory results as given in PubChem BioAssay (NCI).
About 83,000 compounds went through this panel and 20% of them were active in at least one assay; those are over-represented in the sample as a whole.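 Treatment: one concentration, 48 hours, 96-well format. Scoring: percent growth, with anything below 10 considered active.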 Activity calls are given as the source filed them.

Legend:
Assay in all cases: NCI-60 one-dose screen, 48 h (100 = growth as untreated, 0 = no growth, -100 = all killed)
Details in all cases: 10 µM
DU-145 prostate = system: DU-145 prostate
K-562 leukemia = system: K-562 leukemia
MALME-3M melanoma = system: MALME-3M melanoma
MDA-MB-231 breast = system: MDA-MB-231 breast
RXF 393 renal = system: RXF 393 renal
SF-268 CNS = system: SF-268 CNS
SF-295 CNS = system: SF-295 CNS
SF-539 CNS = system: SF-539 CNS
UACC-257 melanoma = system: UACC-257 melanoma
M14 melanoma = system: M14 melanoma
HCT-15 colon = system: HCT-15 colon
HT29 colon = system: HT29 colon
SNB-75 CNS = system: SNB-75 CNS
SNB-19 CNS = system: SNB-19 CNS
SK-MEL-5 melanoma = system: SK-MEL-5 melanoma
UACC-62 melanoma = system: UACC-62 melanoma
LOX IMVI melanoma = system: LOX IMVI melanoma
SK-MEL-28 melanoma = system: SK-MEL-28 melanoma
U251 CNS = system: U251 CNS
PC-3 prostate = system: PC-3 prostate

Measured: growth

CCOC(=O)C1=CSC2=NC3=C(CCC/C3=C\c3ccc(Cl)cc3)C(c3ccc(Cl)cc3)N12 (configuration not stated)
inactive: DU-145 prostate 92.7% | K-562 leukemia 92.7% | MALME-3M melanoma 103% | MDA-MB-231 breast 94.5% | RXF 393 renal 78.8% | SF-268 CNS 90.8% | SF-295 CNS 104% | SF-539 CNS 103% | UACC-257 melanoma 85.7% | M14 melanoma 92.5% | HCT-15 colon 91.9% | HT29 colon 82.8% | SNB-75 CNS 86.4% | SNB-19 CNS 81.3% | SK-MEL-5 melanoma 84.7% | UACC-62 melanoma 82% | LOX IMVI melanoma 74.9% | SK-MEL-28 melanoma 99.5%

Cc1ccc(NCCN(C)CC(C)O)c2c(=O)c3ccc(Cl)cc3sc12 (configuration not stated)
inactive: DU-145 prostate 59.7% | RXF 393 renal 22.9% | SF-268 CNS 58.4% | SF-295 CNS 82.6% | SF-539 CNS 81.5% | UACC-257 melanoma 24.7% | SNB-75 CNS 76.3% | SNB-19 CNS 55% | PC-3 prostate 48.2% | SK-MEL-5 melanoma 46.9%
active: K-562 leukemia -61.2% | MALME-3M melanoma -24.2% | MDA-MB-231 breast -16.4% | M14 melanoma -74.7% | HT29 colon -27% | U251 CNS 8.57% | UACC-62 melanoma -68.7% | LOX IMVI melanoma -82.9% | SK-MEL-28 melanoma -53.5%

O=C1/C=C/[C@@H](O)[C@@H]2C[C@@H](O)C[C@H]2/C=C/CCC[C@@H](C(F)(F)F)O1
inactive: DU-145 prostate 119% | K-562 leukemia 92% | MALME-3M melanoma 65% | MDA-MB-231 breast 96.7% | RXF 393 renal 42.7% | SF-268 CNS 93.9% | SF-295 CNS 97.2% | SF-539 CNS 105% | UACC-257 melanoma 51.8% | M14 melanoma 112% | HCT-15 colon 100% | HT29 colon 39.9% | SNB-75 CNS 60.7% | SNB-19 CNS 97.1% | PC-3 prostate 92.9% | SK-MEL-5 melanoma 60.5% | LOX IMVI melanoma 71.3%

COC(=O)c1c[nH]c2cc(OC(C)C)c(OC(C)C)cc2c1=O
inactive: DU-145 prostate 110% | K-562 leukemia 98.9% | MALME-3M melanoma 125% | MDA-MB-231 breast 109% | RXF 393 renal 94.7% | SF-268 CNS 104% | SF-295 CNS 105% | SF-539 CNS 91% | UACC-257 melanoma 87.6% | M14 melanoma 108% | HCT-15 colon 101% | HT29 colon 95.6% | SNB-19 CNS 105% | SK-MEL-5 melanoma 98.3% | UACC-62 melanoma 106% | LOX IMVI melanoma 95.9% | SK-MEL-28 melanoma 117%
active: U251 CNS 6.2%

CC(C)(C)OC(=O)CC(S(=O)(=O)c1ccccc1)S(=O)(=O)c1ccccc1
active: MALME-3M melanoma -41.1%
inactive: DU-145 prostate 94.2% | K-562 leukemia 43.9% | MDA-MB-231 breast 103% | RXF 393 renal 69.4% | SF-268 CNS 102% | SF-295 CNS 110% | SF-539 CNS 107% | UACC-257 melanoma 91.9% | M14 melanoma 116% | HCT-15 colon 77.9% | HT29 colon 104% | SNB-75 CNS 99.2% | SNB-19 CNS 95.2% | PC-3 prostate 101% | SK-MEL-5 melanoma 94.2% | UACC-62 melanoma 103% | LOX IMVI melanoma 94.7% | SK-MEL-28 melanoma 105%

CCC(c1ccc(OC)cc1)C(CC)c1ccc(O)c(CN2CCN(C)CC2)c1 (configuration not stated)
active: K-562 leukemia 9.45% | MALME-3M melanoma 6.2% | UACC-257 melanoma -5.73% | M14 melanoma -19.5% | SK-MEL-5 melanoma 4.57% | UACC-62 melanoma -30.5% | SK-MEL-28 melanoma -13.2%
inactive: DU-145 prostate 92.4% | MDA-MB-231 breast 56.3% | RXF 393 renal 39.3% | SF-268 CNS 80.6% | SF-295 CNS 28.9% | SF-539 CNS 67.4% | HT29 colon 12.1% | SNB-75 CNS 56.9% | SNB-19 CNS 74.5% | U251 CNS 29.8% | PC-3 prostate 45.1% | LOX IMVI melanoma 46.2%

C/C=C/CSC(C)(C)C(=O)NC
inactive: DU-145 prostate 103% | K-562 leukemia 110% | MALME-3M melanoma 111% | MDA-MB-231 breast 120% | RXF 393 renal 110% | SF-268 CNS 103% | SF-295 CNS 106% | SF-539 CNS 100% | UACC-257 melanoma 92.2% | M14 melanoma 104% | HT29 colon 98.1% | SNB-75 CNS 92% | SNB-19 CNS 101% | U251 CNS 104% | PC-3 prostate 92.8% | SK-MEL-5 melanoma 101% | UACC-62 melanoma 105% | LOX IMVI melanoma 97% | SK-MEL-28 melanoma 112%

COc1cc2c(cc1NC(=O)C(F)(F)F)-c1ccc(NC(=O)C(F)(F)F)cc1C2
active: SNB-75 CNS -1.06%
inactive: DU-145 prostate 93.4% | K-562 leukemia 100% | MALME-3M melanoma 83.7% | MDA-MB-231 breast 91.1% | RXF 393 renal 35.7% | SF-268 CNS 90.1% | SF-295 CNS 83.4% | SF-539 CNS 80.6% | UACC-257 melanoma 109% | M14 melanoma 113% | HCT-15 colon 106% | HT29 colon 106% | SNB-19 CNS 86.4% | PC-3 prostate 90.8% | SK-MEL-5 melanoma 90.8% | UACC-62 melanoma 92% | LOX IMVI melanoma 94.2% | SK-MEL-28 melanoma 103%

CCOC(=O)CC(S(=O)(=O)c1ccccc1)S(=O)(=O)c1ccccc1
inactive: DU-145 prostate 111% | K-562 leukemia 78.7% | MALME-3M melanoma 39.8% | MDA-MB-231 breast 109% | RXF 393 renal 57.5% | SF-268 CNS 101% | SF-295 CNS 108% | SF-539 CNS 104% | UACC-257 melanoma 89.6% | M14 melanoma 115% | HCT-15 colon 93.4% | HT29 colon 91% | SNB-75 CNS 96.2% | SNB-19 CNS 93.4% | PC-3 prostate 97.7% | SK-MEL-5 melanoma 96.6% | LOX IMVI melanoma 98.6% | SK-MEL-28 melanoma 109%

COc1cc(-c2nn(-c3ccc(NC(=O)NCCNS(=O)(=O)c4ccc(F)cc4)cc3)cc2-c2ccncc2)ccc1Cl
inactive: MALME-3M melanoma 24.8% | UACC-257 melanoma 41.2% | SNB-75 CNS 13.8% | SNB-19 CNS 31% | UACC-62 melanoma 25.7% | SK-MEL-28 melanoma 26.4%
active: DU-145 prostate 8.28% | K-562 leukemia 2.45% | MDA-MB-231 breast -30.7% | RXF 393 renal 2.59% | SF-268 CNS 7.56% | SF-295 CNS -39.5% | SF-539 CNS -46.4% | M14 melanoma -18% | HT29 colon -24.9% | U251 CNS 4.44% | PC-3 prostate 8.93% | SK-MEL-5 melanoma -63.6% | LOX IMVI melanoma 1.79%

C/C=C/C1=CN2C(=O)c3cc(OC4OC(C)C(NC)C(C)(O)C4O)c(C)c(O)c3N=C[C@@H]2C1 (some centres not stated)
active: DU-145 prostate -12.7% | K-562 leukemia 4.18% | MALME-3M melanoma -51.9% | MDA-MB-231 breast -10.1% | RXF 393 renal -40.5% | SF-268 CNS -35.5% | SF-295 CNS -25% | SF-539 CNS -46.1% | UACC-257 melanoma -6.48% | M14 melanoma -63.2% | HCT-15 colon 4.24% | HT29 colon 5.18% | SNB-19 CNS 9.3% | U251 CNS 5.6% | PC-3 prostate 3.42% | SK-MEL-5 melanoma -62.2% | UACC-62 melanoma -90.8% | LOX IMVI melanoma -21.4% | SK-MEL-28 melanoma -37.2%

C[C@]12CC[C@@H]3c4ccc(O)cc4CC[C@H]3[C@@H]1CC[C@@H]2NS(=O)(=O)c1ccc(C(F)(F)F)cc1
inactive: DU-145 prostate 69.8% | K-562 leukemia 22.5% | MDA-MB-231 breast 67.2% | RXF 393 renal 22.9% | SF-268 CNS 57% | SF-295 CNS 30.9% | SF-539 CNS 78.1% | UACC-257 melanoma 73.6% | M14 melanoma 36.6% | HCT-15 colon 32.7% | SNB-75 CNS 62.1% | SNB-19 CNS 97.5% | PC-3 prostate 24.2% | SK-MEL-5 melanoma 41.2% | UACC-62 melanoma 73.5% | SK-MEL-28 melanoma 73.1%
active: MALME-3M melanoma 9.1%

Cc1ccc(C(=O)C2C(=O)C3CCC2C3)cc1 (configuration not stated)
inactive: DU-145 prostate 121% | K-562 leukemia 102% | MALME-3M melanoma 121% | MDA-MB-231 breast 107% | RXF 393 renal 109% | SF-268 CNS 108% | SF-295 CNS 101% | SF-539 CNS 106% | UACC-257 melanoma 94.1% | M14 melanoma 111% | HCT-15 colon 106% | HT29 colon 108% | SNB-75 CNS 93.7% | SNB-19 CNS 95.7% | PC-3 prostate 94.2% | SK-MEL-5 melanoma 102% | UACC-62 melanoma 98.9% | LOX IMVI melanoma 95.4% | SK-MEL-28 melanoma 99.6%

CCOC(=O)c1cc(C(=O)c2ccc(F)cc2F)n2ccccc12
inactive: DU-145 prostate 105% | K-562 leukemia 85.9% | MALME-3M melanoma 120% | MDA-MB-231 breast 79.9% | RXF 393 renal 99.3% | SF-268 CNS 85.7% | SF-295 CNS 94.7% | SF-539 CNS 95.2% | UACC-257 melanoma 93.4% | M14 melanoma 108% | HT29 colon 77.4% | SNB-75 CNS 83.6% | SNB-19 CNS 84.3% | U251 CNS 79.4% | PC-3 prostate 75.6% | SK-MEL-5 melanoma 92.6% | UACC-62 melanoma 86.4% | LOX IMVI melanoma 90.4% | SK-MEL-28 melanoma 115%

C=CCn1c(SCC(=O)Nc2ccc(C(=O)/C=C/c3ccc(Cl)cc3)cc2)nnc1-c1cc(-c2ccccc2)nc2ccccc12
inactive: DU-145 prostate 95.6% | K-562 leukemia 27.6% | MALME-3M melanoma 87.1% | MDA-MB-231 breast 58.3% | RXF 393 renal 63.9% | SF-268 CNS 76% | SF-295 CNS 102% | SF-539 CNS 69.8% | UACC-257 melanoma 93.4% | M14 melanoma 76.3% | HT29 colon 40.9% | SNB-75 CNS 59.8% | SNB-19 CNS 66.9% | U251 CNS 48.1% | PC-3 prostate 70.4% | SK-MEL-5 melanoma 87.1% | UACC-62 melanoma 59.9% | SK-MEL-28 melanoma 99.7%
active: LOX IMVI melanoma -82.4%

N#Cc1c(-c2ccc(Cl)cc2)n(O)c2ccccc12
active: MALME-3M melanoma 6.37% | RXF 393 renal 9.91% | SF-539 CNS -10.1% | SK-MEL-5 melanoma -57.5% | UACC-62 melanoma 8.34%
inactive: DU-145 prostate 25.4% | K-562 leukemia 11.6% | MDA-MB-231 breast 30.5% | SF-268 CNS 32.5% | SF-295 CNS 42.1% | UACC-257 melanoma 47.4% | M14 melanoma 13.5% | HCT-15 colon 22.6% | HT29 colon 82.8% | SNB-75 CNS 12.5% | SNB-19 CNS 11% | PC-3 prostate 41.2% | LOX IMVI melanoma 23.8% | SK-MEL-28 melanoma 15.6%
